Molecules are shown by their SMILES. A number with no mark means an inactive call. Records with an inconclusive call do not appear. Calls of active or inactive are those of the source.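 Rule for the calls, unless noted: active = inhibition over a set limit, the all-compound mean plus 3 SD, in both replicate runs; inconclusive = over that limit in just one replicate run; inactive = at or under that limit in both runs.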

One experiment is described as follows: growth suppression of PTEN-deleted HCT116, pilot screen, cell-based, HCT116 clonal line, CellTiter-Glo (AID 824;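 active = viability at or below 27.92% in each of two runs, the all-compound median minus 4 SD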;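 note: 0% = 20 µM Hyamine control and 100% = vehicle cell control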). As to conditions: 60 h, at 10 µM, active compounds read low. For orientation: ATP-based viability assays read luminescence as a measure of living cells.
One may read the viability as a read-out of living cells in per cent, often relative to untreated cells. With `O=C(COc1ccccc1)NCc1nnc(SCC(=O)Nc2nccs2)n1-c1ccccc1`, the viability is 101%.

Regarding `O=C(NCCc1csc(-c2ccccc2)n1)c1cccs1`, the viability is 94.5%. Consider `COc1ccc(C2(C(=O)NCCCN(C)C)CCOCC2)cc1`, for which the viability is 100%. Still for that read-out and setting: then `COc1ccc(OCc2nnc(SCC(=O)O)n2N)cc1`, with 94.8%; and `Cc1cccc(N2CC(c3nc4ccccc4n3C)CC2=O)c1C` (configuration not stated), with 95.2%; and `CN(C)S(=O)(=O)c1ccc(C(=O)Nc2ccc(F)cc2F)cc1`, with 94.4%. On to `CC(=O)CCc1c(C)[nH]c2ccc(NC(C)=O)cc2c1=O`, for which the viability was 98%. The same measure, in the same setting: then `CC(C)C(NC(=O)CN1C(=O)c2ccccc2S1(=O)=O)C(C)C`, with 94.3%; and `CC12CCC(C(=O)Nc3ccc4c(c3)OCCO4)(OC1=O)C2(C)C` (configuration not stated), with 97.8%. `[O-]/[N+](=C\c1ccc(OC(F)F)cc1)c1ccccc1`: the viability was 93.7%. As to `COc1ccccc1NC(=O)C1=C(C)Nc2nnnn2C1c1cccc(C)c1` (configuration not stated), the viability was 80.8%. As for `CCOCCn1c(SCC(=O)OCc2ccccc2)nc2c1c(=O)[nH]c(=O)n2C`, the viability is 101%. Turning to `O=C(NCCCN1CCOCC1)c1ccco1`, the viability is 96.2%. As to `Cc1cccc(NC(=O)c2ccc(S(=O)(=O)N(C)C)cc2)c1`, the viability was 100%. In the case of `Cc1cc(=S)n(-c2ccccc2)n1C`, the viability is 95.4%. For `O=C(O)C1C2C=CC3(CN(C/C=C/c4ccccc4)C(=O)C13)O2` (configuration not stated), the viability is 100%. On to `COc1ccc(OC)c(NC(=O)Cn2cnc3c(cnn3-c3ccccc3)c2=O)c1`, for which the viability is 94.2%. Consider `Cc1cc(C)n2nc(S(=O)(=O)N(CC(C)C)CC(C)C)nc2n1`, for which the viability is 94.2%.

As to `Cc1cccc(N2CCN(c3nc4ccc(Cl)cc4n4cnnc34)CC2)c1C`, the viability was 1.75% (active). Regarding `O=C(O)c1cccc(-n2cnnn2)c1`, the viability was 101%.

In the case of `CN(C)CCCNc1ncnc2c1cnn2-c1ccccc1`, the viability was 106%. Same read-out and setting: then `O=C(Nc1nc(-c2ccccc2)cs1)c1cccs1`, with 72.8%.

A short description of the next experiment: inhibitors of the yeast RAM network, pilot screen, dse1pr::URA3 reporter, 5-FOA selection (AID 869).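 Note: 0% = DMSO wells with no growth and 100% = 10 µM 1-NA-PP1 with full growth; RAM network block rescues cells from 5-FOA so hits raise OD615 growth.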 As to conditions: S. cerevisiae dse1pr::URA3 5-FOA growth, OD615, 2 d; at 10 µM; active compounds read high; strain carries analog-sensitive mutant Cbk1 kinase.
One may read the inhibition as the change of the read-out against control, counted positive when it falls. As for `CCOc1ccc(OCC)c(Nc2cc(C)nc3nc(C)nn23)c1`, the inhibition is 0.055%.

For the compound `O=C(Cn1cc2c(n1)CCCC2)NCCCN1CCN(C2CCCCC2)CC1`, the inhibition is 1.92%. Take `Cc1ccc(CN2CCN(CC(=O)N3CCC(C(N)=O)CC3)C2=O)cc1`: the inhibition was 2.1%.

In the case of `O=C(c1ccc(CS(=O)(=O)c2ccc(Br)cc2)o1)N1CCN(C2CCCCC2)CC1`, the inhibition was 1.93%.

In the case of `CCN(CC)C(=O)CCCOc1ccc(Cl)cc1Cl`, the inhibition is -0.905%.

Consider `O=C(O)c1ccc(NS(=O)(=O)c2cc(Cl)ccc2Cl)cc1`, for which the inhibition is 1.72%. Consider `S=c1[nH]nc(CSc2nc3ccccc3s2)o1`, for which the inhibition is 0.95%. Regarding `CCn1c(=O)cc(OCC(=O)N2CCc3ccccc32)c2ccccc21`, the inhibition is 2.09%. Consider `COC(=O)c1c(C)nn(-c2ccccc2)c1N`, for which the inhibition is 1.2%. Same read-out and setting: to `Fc1ccc(CN2CCCCCCC2)cc1F` belongs -0.325%; to `COc1ccccc1NC(=O)C1CCCN(S(=O)(=O)c2cnc[nH]2)C1` (configuration not stated), 0.53%; to `O=C(/C=N/O)Nc1ccccc1C(=O)O`, 2.12%. In the case of `O=C(NC(C(=O)c1ccccc1)N1CCOCC1)c1ccccc1` (configuration not stated), the inhibition was 1.61%. Still for that read-out and setting: then `COc1ccc(S(=O)(=O)N2CCN(C)CC2)c2ccccc12`, with 1.06%. On to `CCOc1cccc(NC(=O)Cc2cccs2)c1`, for which the inhibition is 1.06%. Consider `CCSc1nnc2c(n1)OC1(CCCC1)Nc1ccccc1-2`, for which the inhibition was 1.45%. Take `COc1ccc2c(c1)OC1(C)CC2C(C(=O)c2ccccc2OC)C(=O)N1` (configuration not stated): the inhibition is -0.025%. Still for that read-out and setting: then `O=C(NC1CCCCCC1)C1CCCN1S(=O)(=O)c1cccc2cccnc12` (configuration not stated), with 0.69%. Turning to `O=C(COc1ccccc1)NCc1nnc(SCC(=O)Nc2nccs2)n1-c1ccccc1`, the inhibition is 2.13%. Turning to `O=C(NCCc1csc(-c2ccccc2)n1)c1cccs1`, the inhibition is 0.41%. On to `COc1ccc(C2(C(=O)NCCCN(C)C)CCOCC2)cc1`, for which the inhibition is 1.26%. Still for that read-out and setting: to `COc1ccc(OCc2nnc(SCC(=O)O)n2N)cc1` belongs 0.66%; to `Cc1cccc(N2CC(c3nc4ccccc4n3C)CC2=O)c1C` (configuration not stated), 1.46%; to `CN(C)S(=O)(=O)c1ccc(C(=O)Nc2ccc(F)cc2F)cc1`, 0.29%. `CC(=O)CCc1c(C)[nH]c2ccc(NC(C)=O)cc2c1=O`: the inhibition is 0.77%.

Regarding `CC(C)C(NC(=O)CN1C(=O)c2ccccc2S1(=O)=O)C(C)C`, the inhibition is 1.4%. As for `CC12CCC(C(=O)Nc3ccc4c(c3)OCCO4)(OC1=O)C2(C)C` (configuration not stated), the inhibition was 1.28%. With `[O-]/[N+](=C\c1ccc(OC(F)F)cc1)c1ccccc1`, the inhibition is 1.19%.

Consider `COc1ccccc1NC(=O)C1=C(C)Nc2nnnn2C1c1cccc(C)c1` (configuration not stated), for which the inhibition is 3.79%.

`CCOCCn1c(SCC(=O)OCc2ccccc2)nc2c1c(=O)[nH]c(=O)n2C`: the inhibition is 0.495%.

With `O=C(NCCCN1CCOCC1)c1ccco1`, the inhibition was 0.23%.

Turning to `Cc1cccc(NC(=O)c2ccc(S(=O)(=O)N(C)C)cc2)c1`, the inhibition was 2.24%. Turning to `Cc1cc(=S)n(-c2ccccc2)n1C`, the inhibition was 1.21%. For the compound `O=C(O)C1C2C=CC3(CN(C/C=C/c4ccccc4)C(=O)C13)O2` (configuration not stated), the inhibition is 1.28%.

As to `COc1ccc(OC)c(NC(=O)Cn2cnc3c(cnn3-c3ccccc3)c2=O)c1`, the inhibition was 1.27%. The same measure, in the same setting: then `Cc1cc(C)n2nc(S(=O)(=O)N(CC(C)C)CC(C)C)nc2n1`, with 1.08%; and `Cc1cccc(N2CCN(c3nc4ccc(Cl)cc4n4cnnc34)CC2)c1C`, with -0.44%; and `O=C(O)c1cccc(-n2cnnn2)c1`, with 1.06%. `CN(C)CCCNc1ncnc2c1cnn2-c1ccccc1`: the inhibition was 0.27%. Turning to `O=C(Nc1nc(-c2ccccc2)cs1)c1cccs1`, the inhibition was -0.845%.

Source of the values: PubChem BioAssay.
